Data on five sequences can be found in paper PMC8384837, “Expanding the binding specificity for RNA recognition by a PUF domain”.

Assay in all cases: yeast three-hybrid, YBZ-1, SC-Leu-His + 0.5 mM 3-AT, 4 days
What all share (conditions): tags: N-Gal4 AD-HA kept; label: inside an RPR1-promoter hybrid RNA with tandem MS2 sites; ssRNA

One assay has as its target PUM1 PUF domain R3-GPW (Homo sapiens, UniProt Q14671 828-1176, C935G;R936P;Q939W). The method, boiled down: (§1)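 The interaction score is the log change in variant frequency from input to selection. Scores were computed in log2 with a pseudocount of 1 for absent variants, using Illumina sequencing of PCR-amplified repeat regions. The input came from four days on SC-Leu and the selection from four days on SC-Leu-His + 0.5 mM 3-AT. The cells were strain YBZ-1 (LexA–MS2 coat fusion, HIS3 reporter) co-expressing Pumilio-1 PUF domain libraries and matching RNA elements from a centromeric plasmid.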

The next assay addresses T1, PUM1 PUF domain R6-RYT (Homo sapiens, UniProt Q14671 828-1176, N1043R;Q1047T).
T1 sequence: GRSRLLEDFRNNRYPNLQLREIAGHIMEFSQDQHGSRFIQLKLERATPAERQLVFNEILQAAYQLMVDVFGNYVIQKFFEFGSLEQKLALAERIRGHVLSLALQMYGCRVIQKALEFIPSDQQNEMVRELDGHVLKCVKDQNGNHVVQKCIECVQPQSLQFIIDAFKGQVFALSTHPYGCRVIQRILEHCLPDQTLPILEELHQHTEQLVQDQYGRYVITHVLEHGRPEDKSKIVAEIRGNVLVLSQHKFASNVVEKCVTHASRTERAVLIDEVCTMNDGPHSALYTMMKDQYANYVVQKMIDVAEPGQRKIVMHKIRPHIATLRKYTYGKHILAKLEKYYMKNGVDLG
The essentials:
as §1

The target of another assay is PUM1 PUF domain R4-RRY (Homo sapiens, UniProt Q14671 828-1176, N971R;H972R;Q975Y). The method, boiled down: as §1
The next assay concerns the target PUM1 PUF domain R3-EFV (Homo sapiens, UniProt Q14671 828-1176, C935E;R936F;Q939V). The method, boiled down: as §1
The next assay has as its target PUM1 PUF domain R5-LYV (Homo sapiens, UniProt Q14671 828-1176, C1007L;R1008Y;Q1011V). The method, boiled down:
as §1

The next assay concerns the target PUM1 PUF domain R8-KHL (Homo sapiens, UniProt Q14671 828-1176, N1122K;Y1123H;Q1126L). The method, boiled down:
as §1

The target in another assay is PUM1 PUF domain R3-WCA (Homo sapiens, UniProt Q14671 828-1176, C935W;R936C;Q939A). The essentials:
as §1

The next assay concerns the target PUM1 PUF domain R5-QTI (Homo sapiens, UniProt Q14671 828-1176, C1007Q;R1008T;Q1011I). The method, boiled down:
as §1

A further assay addresses PUM1 PUF domain R3-MWY (Homo sapiens, UniProt Q14671 828-1176, C935M;R936W;Q939Y). The method, boiled down: as §1

As for “GGCUAGAACUAGUGGAUCCCCCGGCGCCCGGCGGCUCGAGCCCGGGUAAGUGUAAAUAGUCUGCAUGCCGCCGGGCGCCAUGCCUGCAGGUCGACUCUAGAAAACAUG”, the binding signal with PUM1 PUF domain R3-GPW is 4.04 log2 enrichment (interaction score); with PUM1 PUF domain R6-RYT it was 2.71 log2 enrichment (interaction score); with PUM1 PUF domain R4-RRY it was 2.87 log2 enrichment (interaction score); with PUM1 PUF domain R3-EFV, 3.71 log2 enrichment (interaction score); with PUM1 PUF domain R5-LYV, 3.28 log2 enrichment (interaction score); with PUM1 PUF domain R8-KHL, 4.75 log2 enrichment (interaction score).
Take “GGCUAGAACUAGUGGAUCCCCCGGCGCCCGGCGGCUCGAGCCCGGGUAAGUGUAAGUAGUCUGCAUGCCGCCGGGCGCCAUGCCUGCAGGUCGACUCUAGAAAACAUG”: the binding signal with PUM1 PUF domain R3-WCA is 3.27 log2 enrichment (interaction score).
For the sequence “GGCUAGAACUAGUGGAUCCCCCGGCGCCCGGCGGCUCGAGCCCGGGUAAGUGUGAAUAGUCUGCAUGCCGCCGGGCGCCAUGCCUGCAGGUCGACUCUAGAAAACAUG”, in the assay with PUM1 PUF domain R5-QTI, the binding signal is 3.11 log2 enrichment (interaction score).
Consider “GGCUAGAACUAGUGGAUCCCCCGGCGCCCGGCGGCUCGAGCCCGGGUAAGCGUAAAUAGUCUGCAUGCCGCCGGGCGCCAUGCCUGCAGGUCGACUCUAGAAAACAUG”, for which, in the assay with PUM1 PUF domain R8-KHL, the binding signal is 5.8 log2 enrichment (interaction score).
Turning to “GGCUAGAACUAGUGGAUCCCCCGGCGCCCGGCGGCUCGAGCCCGGGUAAGUGUAAUUAGUCUGCAUGCCGCCGGGCGCCAUGCCUGCAGGUCGACUCUAGAAAACAUG”, the binding signal with PUM1 PUF domain R3-MWY is 3.31 log2 enrichment (interaction score).
